PubChem BioAssay AID778 (Sanford-Burnham Center for Chemical Genomics, 2007)
About 20,000 (21%) of roughly 96,000 compounds were called active. These entries were drawn from the full list. A number with no mark means an inactive call.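 Rule for the calls: active = CYP2C19 inhibition above a set limit at 5 µM in the primary screen (cut at about 50% in these data); inactive = the rest.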

The molecules below were run against Cytochrome P450 2C19 (Homo sapiens) (UniProt P33261) (assay: blockers of cytochrome P450 2C19 activity – biochemical, luminescence, ADME assay, primary screen (AID 778;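 note: plate controls were negative control wells for no effect and 2.5 mM tranylcypromine positive control for full effect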)). Settings: CYP2C19 Supersomes, luciferin-H EGE luminescence, 30 min; at 5 µM; stronger effect = higher value.
Cytochrome P450 2C19 (Homo sapiens), sequence (P33261 whole entry, looked up): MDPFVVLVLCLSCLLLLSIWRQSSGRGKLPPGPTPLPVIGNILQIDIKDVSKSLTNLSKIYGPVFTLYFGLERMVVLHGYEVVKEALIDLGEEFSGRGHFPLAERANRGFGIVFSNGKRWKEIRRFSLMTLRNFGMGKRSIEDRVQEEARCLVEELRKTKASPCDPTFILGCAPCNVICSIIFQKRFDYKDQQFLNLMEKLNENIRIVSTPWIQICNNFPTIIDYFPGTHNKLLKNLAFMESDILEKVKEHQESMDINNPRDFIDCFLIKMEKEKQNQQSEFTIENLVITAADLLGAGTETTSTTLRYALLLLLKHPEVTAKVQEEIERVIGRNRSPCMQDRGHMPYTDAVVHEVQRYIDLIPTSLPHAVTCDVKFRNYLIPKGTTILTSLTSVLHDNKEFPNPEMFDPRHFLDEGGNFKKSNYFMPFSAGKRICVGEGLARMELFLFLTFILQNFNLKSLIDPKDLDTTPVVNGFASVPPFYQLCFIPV
In the case of `Cc1cc([N+](=O)[O-])c(N2CCC[C@@H]2C(=O)O)c([N+](=O)[O-])c1`, the inhibition is reported as -5.1%. `Cc1cc(Nc2ccccc2)nc(N)n1` gave an inhibition of -8.2%. `COc1cc(C2C(C(=O)OCCC#N)=C(C)NC3=C2S(=O)(=O)c2ccccc23)cc(OC)c1OC` (centres undefined) gave an inhibition of 15.8%. `CCOC(=O)c1cccc(NC(=O)CCn2nnc3ccccc32)c1` was tested, and the inhibition was 23.3%. With `O=C(COC(=O)c1ccccc1NC(=O)c1ccco1)Nc1ccc2c(c1)OC(F)(F)O2` the inhibition was 57.4% (active). Molecule `CCOc1ccc(CC(=O)Nc2ccc(S(=O)(=O)Nc3cc(C)on3)cc2)cc1OCC` has an inhibition of 2%. `Cc1ccc(SCC(=O)NC(=O)NCc2ccco2)c(C)c1` showed an inhibition of 27%. `COc1ccc(NC(=O)c2ccc(OC)cc2)cc1` gave an inhibition of -5.6%. Molecule `COc1ccc(Nc2nc(=O)[nH]nc2C)cc1` has an inhibition of 5%. `O=C1CC(c2ccccc2)CC(O)=C1C=NCCN1CCOCC1` (centres undefined) gave an inhibition of 0.2%. `CC1(C)Cc2cccc(OCC(=O)Nc3nccs3)c2O1` was tested, and the inhibition was 60.6% (active). With `CCOc1cccc(NC(=O)C2CCCN(S(=O)(=O)c3ccc(OC)cc3)C2)c1` (centres undefined) the inhibition was 48.2%. With `C(=C\c1ccccc1)/CSc1nnc(-c2cccnc2)n1Cc1ccco1` the inhibition was 72.6% (active). With `O=C(Nc1ccccc1-c1nnn(CC(=O)N2CCN(c3ccccc3)CC2)n1)c1cccs1` the inhibition was 47.5%. With `Cc1ccc(-c2noc(CSc3nnnn3-c3ccccc3)n2)cc1` the inhibition was 73.4% (active). With `Cc1nc2ccccc2c2oc(C(=O)NCC3CCCO3)cc12` (centres undefined) the inhibition was -8.4%. `CCOC(=O)NCc1ccc2c(c1)OCO2` gave an inhibition of 48.5%. `COc1ccc(CN2CCCCC2C)cc1OC` (centres undefined) gave an inhibition of 3%. With `CSCc1cc(N2CCOCC2)nc(SCc2ccc(Cl)cc2Cl)n1` the inhibition was 50.8% (active). Work on `O=C(NCCCN1CCCCC1)c1ccc2c(c1)NC(=O)C(N1CCOCC1)S2` (centres undefined) yielded an inhibition of -20.4%. Work on `CC(=O)c1c(C)n(-c2ccc(N(C)C)cc2)c2ccc(OCC(N)=O)cc12` yielded an inhibition of 18.6%. Molecule `CC1(C)N=C(c2ccccn2)C(C)(C)N1O` has an inhibition of 29.9%. With `COc1ccc(CCNC(=O)CN(c2ccccc2)S(C)(=O)=O)cc1OC` the inhibition was 32.8%. For `Cc1cc(Oc2ccccc2)nc(N2CCOCC2)n1`, the inhibition was 94.5% (active). With `CC(c1ccccc1)n1c(NCCCn2ccnc2)nc2c1c(=O)[nH]c(=O)n2C` (centres undefined) the inhibition was 55.9% (active). Work on `Cc1cccc(N2C(=O)C3C(c4ccccc4)OC4(C(=O)c5ccccc5C4=O)C3C2=O)c1` (centres undefined) yielded an inhibition of -10.6%. Molecule `Cc1noc(/C=C/N(C)C)c1S(=O)(=O)N1CCCC(C(=O)NCc2ccco2)C1` (centres undefined) has an inhibition of 39.6%. `O=C(Cn1cnc2ccccc2c1=O)NCC1COc2ccccc2O1` (centres undefined) showed an inhibition of 22.7%. With `CC(C)(C)NC(=O)Cn1cnc([N+](=O)[O-])n1` the inhibition was 6.1%.
